Measured values from PMC8384837, “Expanding the binding specificity for RNA recognition by a PUF domain”.

Target: PUM1 PUF domain R4-CNS (Homo sapiens, UniProt Q14671 828-1176, N971C;H972N;Q975S)
Experiment: yeast three-hybrid, YBZ-1, SC-Leu-His + 0.5 mM 3-AT, 4 days
Conditions: tags: N-Gal4 AD-HA kept; label: inside an RPR1-promoter hybrid RNA with tandem MS2 sites; ssRNA
Outline: (§1)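 Pumilio-1 PUF domain libraries, randomized (NNK) at the three base-contacting residues of each repeat, were co-expressed with matching RNA elements from a centromeric plasmid in strain YBZ-1 (LexA–MS2 coat fusion, HIS3 reporter). Transformants were plated on SC-Leu (input) and SC-Leu-His + 0.5 mM 3-AT (selection) for four days, and repeat regions were PCR-amplified and Illumina-sequenced. The interaction score is the log2 change in variant frequency from input to selection, with pseudocount 1 where absent.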

Sequence of PUM1 PUF domain R4-CNS (Q14671 828-1176 N971C/H972N/Q975S): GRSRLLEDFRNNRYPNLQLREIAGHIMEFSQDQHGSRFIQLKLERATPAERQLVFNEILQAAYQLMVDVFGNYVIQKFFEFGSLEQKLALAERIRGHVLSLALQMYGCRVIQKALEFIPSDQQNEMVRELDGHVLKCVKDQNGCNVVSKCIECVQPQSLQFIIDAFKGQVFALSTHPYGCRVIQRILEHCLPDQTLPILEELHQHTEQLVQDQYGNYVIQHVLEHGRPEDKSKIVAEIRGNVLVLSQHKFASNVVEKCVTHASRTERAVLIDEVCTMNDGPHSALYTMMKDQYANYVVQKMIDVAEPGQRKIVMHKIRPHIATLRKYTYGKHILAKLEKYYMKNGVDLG

Sequence	binding signal
GGCUAGAACUAGUGGAUCCCCCGGCGCCCGGCGGCUCGAGCCCGGGUAAGUGUACAUAGUCUGCAUGCCGCCGGGCGCCAUGCCUGCAGGUCGACUCUAGAAAACAUG	2.9 log2 enrichment (interaction score)
GGCUAGAACUAGUGGAUCCCCCGGCGCCCGGCGGCUCGAGCCCGGGUAAGUGUAUAUAGUCUGCAUGCCGCCGGGCGCCAUGCCUGCAGGUCGACUCUAGAAAACAUG	3.64 log2 enrichment (interaction score)
GGCUAGAACUAGUGGAUCCCCCGGCGCCCGGCGGCUCGAGCCCGGGUAAGUGUAAAUAGUCUGCAUGCCGCCGGGCGCCAUGCCUGCAGGUCGACUCUAGAAAACAUG	0.73 log2 enrichment (interaction score)

Target: PUM1 PUF domain R5-RRW (Homo sapiens, UniProt Q14671 828-1176, C1007R;Q1011W)
Sequence (Q14671 828-1176 C1007R/Q1011W): as the sequence (Q14671 828-1176 N971C/H972N/Q975S) above, with C144N, N145H, S148Q, C180R, Q184W counted along it
Experiment: as above
Conditions: tags: N-Gal4 AD-HA kept; label: inside an RPR1-promoter hybrid RNA with tandem MS2 sites; ssRNA
Outline: as §1

Sequence	binding signal
GGCUAGAACUAGUGGAUCCCCCGGCGCCCGGCGGCUCGAGCCCGGGUAAGUGUGAAUAGUCUGCAUGCCGCCGGGCGCCAUGCCUGCAGGUCGACUCUAGAAAACAUG	0.3 log2 enrichment (interaction score)
GGCUAGAACUAGUGGAUCCCCCGGCGCCCGGCGGCUCGAGCCCGGGUAAGUGUUAAUAGUCUGCAUGCCGCCGGGCGCCAUGCCUGCAGGUCGACUCUAGAAAACAUG	3.67 log2 enrichment (interaction score)
GGCUAGAACUAGUGGAUCCCCCGGCGCCCGGCGGCUCGAGCCCGGGUAAGUGUCAAUAGUCUGCAUGCCGCCGGGCGCCAUGCCUGCAGGUCGACUCUAGAAAACAUG	3.43 log2 enrichment (interaction score)
GGCUAGAACUAGUGGAUCCCCCGGCGCCCGGCGGCUCGAGCCCGGGUAAGUGUAAAUAGUCUGCAUGCCGCCGGGCGCCAUGCCUGCAGGUCGACUCUAGAAAACAUG	0.79 log2 enrichment (interaction score)

Target: PUM1 PUF domain R8-HWK (Homo sapiens, UniProt Q14671 828-1176, N1122H;Y1123W;Q1126K)
Sequence (Q14671 828-1176 N1122H/Y1123W/Q1126K): as the sequence (Q14671 828-1176 N971C/H972N/Q975S) above, with C144N, N145H, S148Q, N295H, Y296W, Q299K counted along it
Experiment: as above
Conditions: tags: N-Gal4 AD-HA kept; label: inside an RPR1-promoter hybrid RNA with tandem MS2 sites; ssRNA
Outline: as §1

Sequence	binding signal
GGCUAGAACUAGUGGAUCCCCCGGCGCCCGGCGGCUCGAGCCCGGGUAAGGGUAAAUAGUCUGCAUGCCGCCGGGCGCCAUGCCUGCAGGUCGACUCUAGAAAACAUG	2.46 log2 enrichment (interaction score)
GGCUAGAACUAGUGGAUCCCCCGGCGCCCGGCGGCUCGAGCCCGGGUAAGUGUAAAUAGUCUGCAUGCCGCCGGGCGCCAUGCCUGCAGGUCGACUCUAGAAAACAUG	2.36 log2 enrichment (interaction score)
GGCUAGAACUAGUGGAUCCCCCGGCGCCCGGCGGCUCGAGCCCGGGUAAGCGUAAAUAGUCUGCAUGCCGCCGGGCGCCAUGCCUGCAGGUCGACUCUAGAAAACAUG	2.42 log2 enrichment (interaction score)
